eIF4H FP inh: inhibitors of RNA binding by human eIF4H. 0.94% of 290,000 active. eIF4H fluorescence polarization binding assay. inhibition, % at 35 µM;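 further: calls also rest on retests at 20 µM and on dose response follow-up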
PABP1 MLLE inh: blocks PAM2 peptide binding to the PABP1 MLLE domain | GST-MLLE / FITC-PAM2 fluorescence polarization | inhibition, % at 20 µM | 0.36% of 360,000 active | AID 588489; in the data active means inhibition above about 35%, passing the limit was not always enough
ALR H2O2 inh: human ALR oxidase inhibition via reduced H2O2; P55789; purified ALR, DTT oxidation, H2O2 HRP-luminol luminescence; inhibition, % (concentration not given with the values); 3.8% of 290,000 active; AID 485317;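 active means mean replicate inhibition above about 79%, with every replicate also reaching it, limit read from the data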
Target sequence (P55789 whole entry, looked up): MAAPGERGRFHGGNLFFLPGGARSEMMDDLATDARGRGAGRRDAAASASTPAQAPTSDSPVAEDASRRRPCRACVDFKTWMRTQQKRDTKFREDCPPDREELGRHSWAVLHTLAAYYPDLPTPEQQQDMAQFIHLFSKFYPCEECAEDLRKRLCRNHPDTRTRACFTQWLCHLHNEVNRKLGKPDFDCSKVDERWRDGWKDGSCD
Efflux pump inh: inhibitors of Candida antifungal efflux pumps expressed in yeast; S. cerevisiae Candida pump triplex, Nile Red efflux; inhibition, % at 10 µM; 0.44% of 330,000 active; AID 485275;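 active means plate passing quality check with inhibition over a set limit, or well fluorescence over plate mean plus 4 SD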;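 further: Nile Red retained in pooled yeast measured as flow cytometry median fluorescence; higher means more Nile Red kept so more efflux inhibition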
UBC9 SUMO inh: SUMOylation inhibition; P63279; 0.36% of 290,000 active; HTRF SUMOylation assay, SAE1/SAE2 + UBC9, in vitro; inhibition, % at 35 µM; in the data active means inhibition above about 50%, passing the limit was not always enough
PABP polyA inh: PABP-poly(A) binding inhibition; 1% of 290,000 active; PABP-poly(A) RNA binding, fluorescence polarization; inhibition, % at 35 µM;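 further: calls also rest on retests at 20 µM and on dose response follow-up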
A number is an active result. Hits are enriched below; roughly 4.7% of the tested compounds scored in any of these assays. Unless noted, how the calls were made is not given here.

`O=C(O)c1cccc(N2C(=O)CSC2=S)c1` gave eIF4H FP inh inactive, PABP1 MLLE inh inactive, ALR H2O2 inh 79, Efflux pump inh inactive, UBC9 SUMO inh inactive and PABP polyA inh inactive.
Screening COc1ccc(C2=NN(Cc3ccccc3)C3C(=O)NC(=O)C23)cc1 (stereo unspecified) returned eIF4H FP inh inactive, PABP1 MLLE inh inactive, ALR H2O2 inh inactive, Efflux pump inh inactive, UBC9 SUMO inh inactive and PABP polyA inh inactive.
Cc1ccc(Sc2c([N+](=O)[O-])ncn2C)cc1 was read as eIF4H FP inh inactive, PABP1 MLLE inh inactive, ALR H2O2 inh 97.7, Efflux pump inh inactive, UBC9 SUMO inh inactive and PABP polyA inh inactive.
OCn1ncn(-c2ccccc2)c1=S was read as eIF4H FP inh inactive, PABP1 MLLE inh inactive, ALR H2O2 inh 92.1, Efflux pump inh inactive, UBC9 SUMO inh inactive and PABP polyA inh inactive.
`CCCCc1nnc(NC(=O)CSc2nc(O)c(-c3ccccc3)c(=O)[nH]2)s1` gave eIF4H FP inh inactive, PABP1 MLLE inh inactive, ALR H2O2 inh inactive, Efflux pump inh inactive, UBC9 SUMO inh inactive and PABP polyA inh inactive.
`COc1ccc(/C=C2/SC(=S)N(CC(=O)O)C2=O)cc1OCc1ccc(Cl)cc1` gave eIF4H FP inh inactive, PABP1 MLLE inh inactive, ALR H2O2 inh 88, Efflux pump inh inactive, UBC9 SUMO inh inactive and PABP polyA inh inactive.
Screening Cn1c(SCC(=O)c2ccc(O)c(O)c2)nnc1-c1cccs1 returned eIF4H FP inh 50, PABP1 MLLE inh inactive, ALR H2O2 inh 99, Efflux pump inh inactive, UBC9 SUMO inh inactive and PABP polyA inh 33.
For O=C(N/N=C/c1ccncc1)c1cc([N+](=O)[O-])cc([N+](=O)[O-])c1O the results were eIF4H FP inh 75.6, PABP1 MLLE inh inactive, ALR H2O2 inh inactive, Efflux pump inh inactive, UBC9 SUMO inh inactive and PABP polyA inh inactive.
Screening CCN1CCN(c2ccc(S(=O)(=O)N3CCOCC3)cc2NC(=O)c2cc(Cl)nc3ccccc23)CC1 returned PABP1 MLLE inh inactive, ALR H2O2 inh inactive and Efflux pump inh inactive.
CC(C)(C)c1ccc(C(=O)NCCC(=O)Nc2cc(Cl)ccc2N2CCOCC2)cc1 was read as PABP1 MLLE inh inactive, ALR H2O2 inh inactive and Efflux pump inh inactive.
Screening CN(C)CCN(C)C1CN(Cc2ccc([N+](=O)[O-])cc2)S(=O)(=O)C1 (stereo unspecified) returned PABP1 MLLE inh inactive.
`O=C(c1ccc2c(c1)OCO2)N1CCN=C1SCc1ccccc1` gave eIF4H FP inh inactive, PABP1 MLLE inh inactive, ALR H2O2 inh 92.7, Efflux pump inh inactive, UBC9 SUMO inh inactive and PABP polyA inh inactive.
Screening COc1ccc([C@@H]2C[C@H]3CN(Cc4ccccc4OC)C(=O)[C@]34CCCN24)cc1C returned eIF4H FP inh 52, PABP1 MLLE inh inactive, Efflux pump inh inactive, UBC9 SUMO inh inactive and PABP polyA inh 17.
`CS(=O)(=O)c1ccc(Sc2nc3ccccc3s2)c([N+](=O)[O-])c1` gave eIF4H FP inh inactive, PABP1 MLLE inh inactive, ALR H2O2 inh inactive, Efflux pump inh inactive, UBC9 SUMO inh inactive and PABP polyA inh inactive.
CC1(C(=O)NCCC#N)CCN1C(=O)CC(c1ccccc1)c1ccccc1 (stereo unspecified) was read as PABP1 MLLE inh inactive.
`CC(C)(C)OC(=O)C[C@H]1C/C=C\C[C@H](CC(=O)NCCO)C(=O)N[C@@H](c2ccccc2)COC1=O` gave PABP1 MLLE inh inactive, ALR H2O2 inh inactive and Efflux pump inh inactive.
CNc1ccc(C2(O)C(=O)c3ccccc3C2=O)cc1 was read as eIF4H FP inh inactive, PABP1 MLLE inh inactive, ALR H2O2 inh 83, Efflux pump inh inactive, UBC9 SUMO inh inactive and PABP polyA inh inactive.
Cc1cc(C)cc(NC(=O)CCN2CCCC2)c1 was read as eIF4H FP inh inactive, PABP1 MLLE inh inactive, ALR H2O2 inh inactive, Efflux pump inh inactive, UBC9 SUMO inh inactive and PABP polyA inh 71.
`C[C@H](CO)N1C[C@H](C)[C@@H](CN(C)Cc2ccc(Oc3ccccc3)cc2)Oc2c(NS(=O)(=O)c3cn(C)cn3)cccc2C1=O` gave PABP1 MLLE inh inactive, ALR H2O2 inh inactive and Efflux pump inh inactive.

From PubChem
